From PubChem BioAssay AID493008 (The Scripps Research Institute Molecular Screening Center, 2010)
Out of some 340,000 compounds screened, about 800 (0.24%) were called active. This is one part of a sample in which actives are shown more often than they occur. Values without a mark were called inactive.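 How the source made its calls: active means activation above the mean over all tested compounds plus 3 SD (cut at about 30% in these data); inactive means the rest.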

The compounds below were run against Troponin I, cardiac muscle (Homo sapiens) + Troponin T, cardiac muscle (Homo sapiens) + Troponin C, slow skeletal and cardiac muscles (Homo sapiens) (UniProt P19429+P45379+P63316) (assay: calcium sensitizers of cardiac thin filaments – biochemical, IANBD-TnC fluorescence, EC20 calcium, primary screen (AID 493008;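 further: rise in fluorescence read as greater calcium sensitivity of cardiac thin filaments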)). Conditions: IANBD-labeled TnC RTF fluorescence at EC20 calcium; at 7.2 µM; stronger effect = higher value; 0% EC20 calcium, 100% full calcium.

First: O=C(NC1=CC(=O)c2ccccc2C1=O)c1ccccc1
Second: O=C(COC(=O)c1cccc(Br)c1)Nc1cccc2c1C(=O)c1ccccc1C2=O
The activation of the first is higher: -2.47% for the first, -3.82% for the second.

First: CCCCC(CC)CNCc1cccn1CCN1CCOCC1 (stereo not given)
Second: CCCc1ccc(OCC(O)CN2CCN(CCO)CC2)cc1 (stereo not given)
The activation of the first is higher: -0.42% for the first, -4.14% for the second.

Compared with `CCOC(=O)c1ccc(N=C2SC(C(=O)NC)CC(=O)N2CCc2ccccc2)cc1` (stereo not given), `CC1CCN(c2c(NCc3ccc(C(=O)NCc4ccccc4)cc3)c(=O)c2=O)CC1` is higher in activation: 2.1% for the first, 13.9% for the second.

Going from `O=C(CSc1ncnc2sccc12)N1CCN(C(=O)c2cccs2)CC1` to `Cc1ccc2nc(SCC(=O)N3CCN(c4ccccc4)CC3)nc(=O)n2c1`, the activation falls from 0.04% to -2.94%.

First: COc1ccc(C23NCCN2C(=O)c2ccccc23)cc1 (stereo not given)
Second: COc1ccc(-c2cc(C(=O)N3CCN(c4ccc(F)cc4)CC3)no2)cc1
The activation of the first is higher: -1.61% for the first, -6.29% for the second.

First: COc1cc(S(=O)(=O)N2CCN=C2c2ccccc2)ccc1Cl
Second: O=c1ccc(S(=O)(=O)N2CCCC2)cn1Cc1nc(-c2ccccc2)no1
The activation of the first is lower: -3% for the first, -2.09% for the second.

First: COc1ccc(NC(C(=O)Nc2cccc(C(C)=O)c2)c2ccccc2)cc1 (stereo not given)
Second: CCOc1ccc(N(CC(=O)NCCOc2ccccc2OC)S(=O)(=O)c2ccccc2)cc1
The activation of the first is higher: 2.77% for the first, 2.75% for the second.

Compared with `CC1CCCN(S(=O)(=O)c2ccc(-c3ccc(=O)[nH]n3)o2)C1` (stereo not given), `Nc1nc(SCC(=O)N2CCN(S(=O)(=O)c3ccc(Cl)cc3)CC2)n[nH]1` is higher in activation: 0.69% for the first, 11.6% for the second.

First: Oc1[nH]c2ccccc2c1N=Nc1c(F)c(F)c(F)c(F)c1F
Second: NS(=O)(=O)c1ccc(N=Nc2c(O)[nH]c3ccc(Br)cc23)cc1
The activation of the first is higher: 3.02% for the first, -6.02% for the second.

Compared with `Cc1ccc(C(=O)O)c(NC=O)c1OCc1ccccc1`, `Cc1ccsc1-c1cc(C(=O)O)c2c(ccc3ccccc32)n1` is higher in activation: -0.38% for the first, 2.92% for the second.

First: CCN(CC)c1ccc(C(=O)Nn2c(C)nc3ccccc3c2=O)cc1
Second: CCn1cc(C(=O)N2CC=C(c3ccccc3)CC2)c(=O)c2ccc(C)nc21
The activation of the first is higher: 8.65% for the first, -3.54% for the second.

Going from `Cc1ccc2oc(=O)ccc2c1` to `Cc1ccc2[nH]c(=O)c(-c3nc4c(C)cccn4c3NCc3ccco3)cc2c1`, the activation rises from -3.77% to -3.25%.

Compared with `CCOC(=O)c1ccccc1CN1C(=O)c2ccccc2S1(=O)=O`, `CCOC(=O)c1ccccc1OC(=O)Oc1ccccc1C(=O)OCC` is lower in activation: 6.29% for the first, 0.28% for the second.

First: COCCNC(=O)c1onc(CSc2cccc(C)c2)c1C(=O)O
Second: COc1cccc(NS(=O)(=O)c2ccc3[nH]cc(C(=O)NCCCOC(C)C)c(=O)c3c2)c1
The activation of the first is higher: 2.19% for the first, 1.55% for the second.

Compared with `Cc1cccc(NC(=O)CSc2nc3c(c(=O)[nH]2)CCC3)c1C`, `Cc1cccc(NC(=O)CN2CCN(CC(=O)NCC3(N4CCCCC4)CCCCC3)CC2)c1C` is lower in activation: 5.1% for the first, -1.57% for the second.

Compared with `Cc1cc(OC(C)C(=O)NC2CC(C)(C)NC(C)(C)C2)c2c(C)cc(=O)oc2c1` (stereo not given), `COCc1cc(=O)[nH]c2cc(NC(=O)C(F)(F)F)c(C)cc12` is higher in activation: -6.45% for the first, -3.59% for the second.

Compared with `CCOc1nc(OCC)nc(-n2cc(-c3ccccc3)nn2)n1`, `CCCNCc1cc(OCC)c(OCC(=O)Nc2ccccc2)cc1Br` is higher in activation: -0.01% for the first, 4.49% for the second.

Compared with `CCC1(C)COC(c2ccc(OC)c(OC)c2)OC1` (stereo not given), `COc1ccc(CNCCCO)cc1OC` is lower in activation: 15.5% for the first, 2.52% for the second.

First: COc1ccc(C2C(C#N)=C(N)Oc3cc(N)ccc32)cc1OC (stereo not given)
Second: COc1ccc(OC)c(Cc2cnc3nc(N)nc(N)c3c2C)c1
The activation of the first is higher: 2.36% for the first, 0.81% for the second.

First: CC(=O)c1cc2c(cc1NC(=O)Cn1nc(-c3ccc(F)cc3)ccc1=O)OCO2
Second: COc1ccc(OC)c(NC(=O)c2ccc3c(c2)C(=O)N(c2ccc(OC(C)=O)cc2)C3=O)c1
The activation of the first is higher: 1.13% for the first, 1.02% for the second.

Compared with `CCOC(=O)c1c(NC(=O)C2CC=CCC2C(=O)O)sc(C)c1CC` (stereo not given), `CCOc1ccc2oc(C(=O)N(CC)CC(=O)Nc3ccc(NC(C)=O)cc3)c(C)c2c1` is lower in activation: 1.94% for the first, -0.31% for the second.

Compared with `CSC1=NCCN1C(=O)Cc1cccc2ccccc12`, `O=C(C[n+]1cc(Br)cc2ccccc21)c1ccc(F)cc1` is higher in activation: -2.5% for the first, -1.35% for the second.

First: OC1CCCN(c2ncnc3c2nnn3Cc2c(F)cccc2Cl)C1 (stereo not given)
Second: O=c1cc(N2CCCCC2)c(-c2ccccc2)nn1Cc1cccc(F)c1
The activation of the first is higher: 6.74% for the first, -0.45% for the second.

Going from `CCOc1ccc(C2c3[nH]c4ccccc4c3CCN2Cc2cccn2-c2ncccn2)cc1` (stereo not given) to `COC(=O)Cc1c(-c2[nH]c3ccccc3c2CC(=O)OC)[nH]c2ccccc12`, the activation falls from 1.17% to 0.63%.

First: Cc1ccc(CN2CCN(Cc3ccc4ncccc4c3)CC2CCO)cc1 (stereo not given)
Second: Cc1ccc(CNC(=O)c2ccc3c(c2)S(=O)(=O)c2ccccc2C3=O)cc1
The activation of the first is higher: 0.85% for the first, -0.11% for the second.

First: Cc1cccc(C)c1NC(=O)CCCSc1nnc(-c2ccco2)n1-c1ccccc1
Second: O=C(Cn1cnc2ccccc21)Nc1ccccc1-c1ccccc1
The activation of the first is lower: -3.75% for the first, -3.39% for the second.

Going from `CCOc1ccc(-n2cnnn2)cc1S(=O)(=O)N1CCC(C)CC1C` (stereo not given) to `CCOC(=O)N1CCC(c2cc(=O)n(-c3ccccc3)[nH]2)CC1`, the activation rises from -1.75% to 2.7%.

First: COCCCNC(=O)CNC(=S)N(Cc1cc(OC)c(OC)c(OC)c1)C1CCCC1
Second: COc1ccc(/C=C/C(=O)OCC(=O)NC2CCCCCC2)cc1OC
The activation of the first is lower: -8.44% for the first, -4.52% for the second.

First: Cc1ccccc1-n1nc(SCC(=O)O)sc1=S
Second: Cc1nc(N)sc1-c1ccccc1
The activation of the first is higher: -0.8% for the first, -3.97% for the second.

Going from `CNc1nc2c(C)cccn2c(=O)c1C=Nc1ccc(OC)cc1` to `COc1ccc(CNC(=O)COC(=O)C2=Cc3ccccc3OC2)cc1`, the activation falls from -1.57% to -9.53%.

Going from `O=S(=O)(NCCc1ccc(Cl)cc1)c1cccs1` to `Cc1nc([N+](=O)[O-])cn1CC(=O)Nc1ccc(Cl)cc1`, the activation rises from -0.86% to 0.6%.

Compared with `O=C(c1c(Cl)nc2sccn12)N1CCCc2ccccc21`, `O=C(c1cc(-c2ccc(O)cc2)on1)N1CCCc2ccccc21` is higher in activation: -2.79% for the first, 6.06% for the second.

First: CN(C)c1ccc(C=C2C(=O)OC3(CCCC3)OC2=O)cc1
Second: O=C(NCc1ccccc1CN1CCCC1)c1cccc(S(=O)(=O)Nc2ccc(F)cc2)c1
The activation of the first is lower: -3.77% for the first, -1.12% for the second.

First: CC1CN(Cc2ccccc2)C(=S)NC1=O (stereo not given)
Second: CN(O)C(=S)c1ccccc1
The activation of the first is higher: -1.27% for the first, -1.46% for the second.

Going from `CCCCNC(=O)C(C)N(CCN(C)C)C(=O)CCCCCN1C(=O)NC(c2ccc(Cl)cc2)C(C(=O)OCc2ccccc2)=C1C` (stereo not given) to `C=CCC[C@@H](Cc1ccc(F)cc1)C(=O)OC[C@H](Cc1c[nH]c2ccccc12)NC(=O)[C@@H](CC=C)CC(=O)N(CCO)Cc1ccccc1`, the activation rises from -4% to -0.54%.

Going from `COc1ccc(OC)c(CCNC(=O)c2nn(C)c3c2CS(=O)(=O)c2ccccc2-3)c1` to `COc1ccc(C(=O)OCc2cc(=O)n3ccsc3n2)cc1F`, the activation falls from -2.91% to -7.02%.

Going from `CC1CCCN(CC(O)COc2ccc3c(c2)OCO3)C1` (stereo not given) to `COCCCNC(=O)C1CCN(c2ccc(N3CCOCC3)nn2)CC1`, the activation rises from -0.7% to 1.09%.

Compared with `Cn1cccc1C(=O)N1CCc2ccccc2C1`, `OCC[C@H]1C[C@@H](O)[C@H](O)[C@]2(OCCCc3ccccc32)O1` is higher in activation: 1.33% for the first, 2.9% for the second.

Compared with `CN1CCNC(=O)C1CC(=O)NCCC1=CCCCC1` (stereo not given), `Cc1nc(N=C(N)N)nc2c(C)cccc12` is lower in activation: 9.88% for the first, -2.23% for the second.

`COc1cccc2c1C(=O)c1c(O)c3c(c(O)c1C2=O)CC(O)(C(C)=NNC(=O)c1ccc(Cl)c(Cl)c1)CC3OC1CC(N)C(O)C(C)O1` (stereo not given) was tested, and the activation was 220% (active).
`Nc1c(C(=O)c2cccs2)sc2nsc(SCCN3CCCCC3)c12` was tested, and the activation was 30.6% (active).
`COc1ccc(-c2onc3ccc(C(C)=O)cc23)cc1` was tested, and the activation was 42.2% (active).
For `Cc1cccc(N=Nc2c(O)[nH]c3ccc(F)cc23)c1`, the activation was 31.3% (active).
In the case of `CCN(CC)c1ccc2oc(=O)c(C)nc2c1`, the activation is reported as 59.9% (active).
For `COc1ncnc2c1N=C1CC(C)(C)CC(N)=C1S2`, the activation was 30.1% (active).
For `CCOC(=O)c1cc2n(c1N)-c1ccccc1C2=O`, the activation was 40.9% (active).
For `COc1ccc(C2c3ccc(O)cc3Oc3ncn(CCCO)c(=N)c32)cc1OC` (stereo not given), the activation was 91.1% (active).
`CN1C(=O)/C(=C/C=C2\SCCN2C)OC1=S` was tested, and the activation was 34% (active).
With `Nc1ccc2nc3c(=O)[nH]c(=S)[nH]c3nc2c1` the activation was 266% (active).
In the case of `CCCN(CCC)c1nc2c(C)cccn2c(=O)c1/C=C1/SC(=S)N(Cc2ccco2)C1=O`, the activation is reported as 34% (active).
For `O=C(COC(=O)Cn1cnc2ccccc21)Nc1cccc2c1C(=O)c1ccccc1C2=O`, the activation was 45.7% (active).
In the case of `Cc1cccc2cc3c(N)c(C(=O)N4CCCc5ccccc54)sc3nc12`, the activation is reported as 44.8% (active).
With `COC(=O)C[n+]1cccc2ccccc21` the activation was 58.3% (active).
`CN(C)c1ccc(/C=C2\NC(=S)N(Cc3ccccc3)C2=O)cc1` was tested, and the activation was 66% (active).
With `CCCC1OC23CCCCC2C(C#N)(C#N)C1(C#N)C(=N)O3` (stereo not given) the activation was 35% (active).
`Cc1ccc(CNC(=O)c2cccc3c2C(=O)c2ccc(N4CCC(C)CC4)cc2S3(=O)=O)cc1` was tested, and the activation was 100% (active).
